# Screens deposited in PubChem BioAssay by National Center for Advancing Translational Sciences (NCATS).
# TDP1 cell CPT – growth inhibition of DT40 Tdp1-/-;hTDP1 cells with camptothecin (screen for TDP1 inhibitors) | hit rate 12% among 420,000 | Potency, µM (series often up to 46.2 µM), for the others: at the highest dose activity change, negative = growth inhibition, usual class: inhibitors | chicken DT40 Tdp1-/-;hTDP1 cells + 20 nM CPT, ATP luminescence, 48 h; also: potency is read from the fitted curve at half-maximal effect; % is scaled to controls: 0 for no effect and ±100 for the full control effect; nearly all actives have a fitted effect of over 55% in size
#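 Chicken DT40 Tdp1-/- cells complemented with human TDP1, 400 cells/well, exposed to compounds plus 20 nM camptothecin for at least 48 h at 37 C; viability read as ATP content by CellTiter-Glo luminescence.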
# DRD3 agonist – D3 dopamine receptor (human) agonism; P35462; D3R DiscoveRx beta-arrestin cells, luminescence, 90 min; max activation, %; hit rate 0.58% among 410,000; in the data active = max activation above about 30%; also: 0% is about no effect
# Target sequence (P35462 whole entry, looked up): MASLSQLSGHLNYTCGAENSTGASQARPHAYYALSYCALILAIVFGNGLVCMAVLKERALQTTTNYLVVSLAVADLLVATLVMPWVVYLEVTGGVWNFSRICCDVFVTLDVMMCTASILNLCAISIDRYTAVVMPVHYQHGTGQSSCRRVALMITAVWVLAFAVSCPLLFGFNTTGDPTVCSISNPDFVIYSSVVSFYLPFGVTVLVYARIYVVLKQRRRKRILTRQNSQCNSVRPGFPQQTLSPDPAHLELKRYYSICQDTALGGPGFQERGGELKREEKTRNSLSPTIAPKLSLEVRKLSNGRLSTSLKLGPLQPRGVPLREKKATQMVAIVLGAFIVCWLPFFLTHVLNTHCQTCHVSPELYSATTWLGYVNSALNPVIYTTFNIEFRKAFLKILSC
#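 Agonist mode: compounds and dopamine controls were applied to plated cells for 90 min at 37 degrees C after an overnight attachment at 1500 cells/well. Luminescent read-out followed 30 - 60 minutes at room temperature with DiscoveRx detection reagent.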
# IL-1B inflam inh – inhibitors of inflammasome signaling (IL-1 beta secretion); THP-1 LPS/ATP IL-1B secretion, AlphaLISA, 16 h; stronger effect = lower value; activity change, % at 57.5 µM; hit rate 4.7% among 360,000; AID 743279; in the data active = activity change below about -50%; inconclusive = mostly about -30% to -49%; also: % is scaled to controls: 0 for no effect and ±100 for the full control effect
#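 Secreted IL-1B measured by AlphaLISA bead assay after 16 h compound exposure of THP-1 cells; compounds (final up to 57.5 uM) added 1 h before LPS (250 ng/mL) and ATP (1.25 mM) stimulation; lower signal means less secretion.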
# ClpP mod – qHTS Assay for Activators of ClpP. hit rate 1.9% among 340,000. Potency, µM (doses to about 57.5 µM), without a hit: top-dose activity change, negative = active. purified B. subtilis ClpP, FRET peptide cleavage, 20 min; active = well fitted falling curve with a large enough effect; inconclusive = small, poorly fitted or top-dose-only effect; inactive = no such curve, though single readings can be large or run the other way; also: potency is read from the fitted curve at half-maximal effect; the source files actives as falling curves though it sought activators and does not explain the sign; nearly all actives have a fitted effect of over 65% in size
# Target sequence (P80244 whole entry, looked up): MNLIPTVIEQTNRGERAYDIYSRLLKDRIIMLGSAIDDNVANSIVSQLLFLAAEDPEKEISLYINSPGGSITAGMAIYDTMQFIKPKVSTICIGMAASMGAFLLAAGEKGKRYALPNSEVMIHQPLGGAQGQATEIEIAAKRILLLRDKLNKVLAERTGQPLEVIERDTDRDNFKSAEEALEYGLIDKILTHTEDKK
#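 FRET quenching reversal measured ClpP activation: 10 microg/mL B. subtilis ClpP at pH 8 with the FRET-FV decapeptide, read at 430 nm after 320 nm excitation. The 20-min minus 0-min signal was scaled between DMSO/no-enzyme wells and ADEP (5.8 microM final).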
# DRD3 antagonist – antagonists of human D3 dopamine receptor | D3R cells, DiscoveRx beta-arrestin luminescence, antagonist mode; stronger effect = lower value | max response, negative = inhibition, % | hit rate 2.5% among 360,000 | P35462; in the data active = max response below about -50%; inconclusive = no clear call, values can overlap the other calls; also: % is scaled to controls: 0 for no effect and ±100 for the full control effect
#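 Cells expressing the human receptor were seeded at 1500 cells/well, incubated overnight at 37 degrees C in 5% CO2, then exposed to library compounds with dopamine controls for 90 minutes at 37 degrees C before luminescent detection.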
# TDP1 cell noCPT – qHTS for Inhibitors of human tyrosyl-DNA phosphodiesterase 1 (TDP1): qHTS in cells in absence of CPT; DT40 Tdp1-/- hTDP1 cells, no CPT, ATP luminescence, 48 h; Potency, µM (highest dose often 46.2 µM), without a hit: at the top dose activity change, negative = growth inhibition, actives largely listed as inhibitors; hit rate 15% among 420,000; AID 686978, 2013; also: potency is read from the fitted curve at half-maximal effect; % is scaled to controls: 0 for no effect and ±100 for the full control effect; nearly all actives have a fitted effect of over 55% in size
#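 Cells were dispensed at 400 per well, compounds added by pin tool, plates incubated ≥48 hr at 37 °C, then CellTiter-Glo added for 30 min at room temperature before luminescence reading. Line: DT40 Tdp1-/- complemented with hTDP1; camptothecin omitted.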
# Active calls of the source: *; i = inactive; ? = inconclusive; · = no result given; ! = not active in a repeat. In the library only some 21% were active in any assay of this set; here they are far more common. Unless noted, calls follow the shape of the dose curve; as a rule, active = well fitted inhibition curve with a large enough effect; inconclusive = small, poorly fitted or top-dose-only effect; inactive = flat fitted curve, though single readings scatter.
SMILES,TDP1 cell CPT,DRD3 agonist,IL-1B inflam inh,ClpP mod,DRD3 antagonist,TDP1 cell noCPT
CC1CCN(C(=O)c2ncn3c2c(=O)[nH]c2ccccc23)CC1,2.9%,0.3,2.2,-20.3%,8.6,6.5%
Cc1ccc(NC(=O)CN2C(=O)CCc3cc(S(=O)(=O)N4CCCCC4)ccc32)cc1N(C)C,?,4.9,·,-0.7%,·,?
Cc1ccc2nc(-c3ccsc3)c(Nc3ccc(C(C)C)cc3)n2c1,-18.9%,3.1,·,-19.0%,·,-9.0%
CCOC(=O)[C@]12CCCC=C1N(CCC1=CCCCC1)C(=O)[C@H](CC(=O)NCc1ccc(OC)c(OC)c1)C2,14.6µM*,-8.3,-13.7,0.1%,6.8,14.6µM*
CN(CCNC(=O)c1c[nH]c2c1ccc1ccccc12)CCNC(=O)c1c[nH]c2c1ccc1ccccc12,23.1µM*,-11.5,-23.1,28.2µM*,-3.7,?
COc1ccc(S(=O)(=O)N2CCCCC2)cc1NC(=O)CCCOc1ccc(C)cc1,?,-12.1,2.7,0.3%,-16.4,?
COc1ccc(/C=C/C(=O)OCC(=O)Nc2ccc(C)cc2)cc1S(=O)(=O)N1CCOCC1,-7.7%,0.6,16.3,7.94µM*,-8.6,-22.5%
O=S(=O)(NCc1ccc(F)cc1)c1ccc(-c2cnc(C3CC3)o2)cc1,18.4µM*,-5.3,7.7,3.4%,1.6,10.3µM*!
Cc1oc2ncn(CC(C)C)c(=O)c2c1C(=O)NCCCN1CCCCC1,-1.3%,5.1,·,-3.5%,·,-1.1%
C=CCc1cc(Cl)ccc1OCCCNC(C)CC (centres undefined),16.4µM*,-7.7,0.0,-7.8%,?,14.6µM*
Cc1cc2nc(-c3ccc(SCC(=O)Nc4ccc(S(=O)(=O)N5CCCC5)cc4)nc3)[nH]c2cc1C,-5.2%,10.0,50.1,-4.6%,7.2,13µM*
N#Cc1nc(-c2ccc(OCc3ccccc3)cc2)oc1N1CCOCC1,-8.4%,31.2*,-4.3,28.2µM*,-5.1,-15.6%
CN(c1ccc(S(=O)(=O)N2CCOCC2)cn1)C1CCCCC1,-62.1%,1.6,18.2,2.0%,-22.7,23.1µM*
CCC(CN(C)C)Oc1cc(NCc2ccccc2)c2ncn(C(C)C)c2c1 (centres undefined),25.9µM*,-18.5,15.3,-3.2%,-55.0*,?
Cc1cccc(C(=O)NCc2cn3cccc(C)c3n2)c1,-7.0%,-20.6,·,-5.6%,·,2.1%
COc1cccc(CNC(=O)c2cc(S(=O)(=O)N3CCCCC3)cn2C)c1,-18.8%,-3.5,·,0.4%,·,?
Nc1ccc2nc(-c3cccs3)[nH]c2c1,20.6µM*,0.1,4.3,10µM*,6.5,?
COC(=O)c1ccc(-c2nc(CN3CCN(C(=O)c4ccco4)CC3)c(C)o2)cc1,-8.9%,-0.5,42.6,-3.9%,0.0,2.0%
COc1ccc(OC)c(NC(=O)c2ccc3c(c2)c(C)c(C)n3Cc2ccc(F)cc2)c1,?,-18.0,·,22.4µM*,·,20.6µM*
COc1ccccc1C(=O)COC(=O)c1c(-c2ccccc2)noc1C,?,0.1,-16.7,·,7.8,?
CCOC(=O)[C@]12CCCC=C1N(Cc1ccco1)C(=O)[C@H](CC(=O)NCc1cccc(C(F)(F)F)c1)C2,?,4.5,0.0,-2.7%,2.9,18.4µM*
CC(=O)N1CCc2cc(S(=O)(=O)NC(C(=O)Nc3ccc4c(c3)OCCO4)C(C)C)ccc21 (centres undefined),-1.2%,-4.7,9.8,-2.1%,-6.4,-11.1%
Cc1cccc(/C=N/NC(=O)c2cccc(NC(=O)c3ccccc3)c2)n1,-1.2%,-0.8,31.7,·,10.9,-13.0%
O=C(O)c1cc(S(=O)(=O)N2CCCCC2)ccc1N1CCCCC1,-5.5%,3.1,10.8,3.4%,14.6,29.6%
O=C(c1ccccc1)c1ccc2nc(N3CCN(c4ccccc4)CC3)c3nncn3c2c1,4.61µM*,3.5,·,-5.1%,·,6.51µM*
SMILES,TDP1 cell CPT,DRD3 agonist,IL-1B inflam inh,ClpP mod,DRD3 antagonist,TDP1 cell noCPT
O=C(NCCC(=O)N1CCN(c2ccccc2O)CC1)c1ccc(Br)cc1,?,1.0,-7.7,-1.6%,5.2,-29.8%
CCN1CCCC1CN(Cc1cc2ccc(C)cc2[nH]c1=O)C(=S)Nc1cccc(OC)c1 (centres undefined),?,-14.3,-77.0*,-12.2%,-88.2*,29.1µM*
CC(=O)C(C(c1ccccc1)N1CCOCC1)N1CCOCC1 (centres undefined),?,-15.0,-2.9,·,-28.0,18.4µM*
CN(C(=O)c1cccc(NC(=O)Cc2ccc(NC(=O)C3CCN(C(=O)C4CC4)CC3)cc2)c1)C1CCCCC1,-22.0%,0.9,-6.6,-2.4%,-2.5,-20.0%
CC(C)C1Cc2[nH]c(=O)c(C(=O)O)cc2CO1 (centres undefined),11.4%,-0.6,12.2,35.5µM*,8.9,8.7%
CN1CCN(c2ccc(NC(=O)CSc3nnnn3-c3ccccc3F)cc2)CC1,?,-1.0,-6.6,-1.2%,6.3,-22.5%
CC(C)c1ccc(NC(=O)c2cc(-c3cc(F)ccc3OCC3CCCO3)n[nH]2)cc1 (centres undefined),?,-3.2,-10.5,-11.2%,11.7,?
COCCCNC(=O)C[C@@H]1C[C@@]2(C(=O)OC)CCCCC=C2N(CCc2ccc(OC)c(OC)c2)C1=O,-14.7%,-5.7,23.6,-2.3%,-16.1,?
COc1ccc(C2=CC(=O)CC(C)(C)C2)cc1OC,-7.4%,5.4,-19.4,-6.8%,0.5,-12.2%
O=C(CN1C(=O)NC2(CCCC2)C1=O)OCCOc1ccccc1,?,3.8,-3.7,-1.2%,-3.6,-17.0%
Cc1ccc(-c2nn(C)c(=O)c3ccccc23)cc1CN1CCOCC1,-15.7%,-3.0,11.5,1.1%,-6.6,?
COc1cccc(-c2csc(-c3c(N)c(C(=O)c4ccccc4)n4ccccc34)n2)c1,?,-14.4,·,1.3%,·,16.4µM*
COc1ccc(CC(=O)Nc2ccc(S(=O)(=O)N3CCC(C)CC3)cc2)c(OC)c1,?,1.3,-9.7,0.3%,25.8,8.2µM*
O=C(NCc1ccco1)c1ccc(Cn2cc([N+](=O)[O-])cn2)o1,-7.1%,-10.0,-11.7,-2.4%,-18.1,-1.5%
